3T3 cytotox: Cytotoxic Profiling in NIH 3T3 Cell Line of Diverse Libraries Using Quantitative High-Throughput Screening; NIH 3T3 viability, CellTiter-Glo ATP luminescence, 48-72 h; Potency, µM (doses to about 96.7 µM), most hits filed as inhibitors; 94,000 compounds, 4.3% hits; further: nearly all actives have a fitted effect of over 55% in size
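Luminescent ATP readout (CellTiter-Glo, 10 min RT) after 48 or 72 hr compound exposure of NIH 3T3 cells seeded at 400 cells/well in 1536-well format; quantitative HTS.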
GPT2 inhibitor: Primary qHTS assay for inhibitors of Glutamate pyruvate transaminase 2 (GPT2); Alanine aminotransferase 2 (Homo sapiens), Q8TD30; Recombinant GPT2, coupled pyruvate oxidase/HRP Amplex Red fluorescence; Potency, µM (doses to about 57.7 µM), most hits filed as inhibitors; 100,000 compounds, 0.25% hits; AID 1671188, 2021; further: nearly all actives have a fitted effect of over 60% in size
Target sequence (Q8TD30 whole entry, looked up): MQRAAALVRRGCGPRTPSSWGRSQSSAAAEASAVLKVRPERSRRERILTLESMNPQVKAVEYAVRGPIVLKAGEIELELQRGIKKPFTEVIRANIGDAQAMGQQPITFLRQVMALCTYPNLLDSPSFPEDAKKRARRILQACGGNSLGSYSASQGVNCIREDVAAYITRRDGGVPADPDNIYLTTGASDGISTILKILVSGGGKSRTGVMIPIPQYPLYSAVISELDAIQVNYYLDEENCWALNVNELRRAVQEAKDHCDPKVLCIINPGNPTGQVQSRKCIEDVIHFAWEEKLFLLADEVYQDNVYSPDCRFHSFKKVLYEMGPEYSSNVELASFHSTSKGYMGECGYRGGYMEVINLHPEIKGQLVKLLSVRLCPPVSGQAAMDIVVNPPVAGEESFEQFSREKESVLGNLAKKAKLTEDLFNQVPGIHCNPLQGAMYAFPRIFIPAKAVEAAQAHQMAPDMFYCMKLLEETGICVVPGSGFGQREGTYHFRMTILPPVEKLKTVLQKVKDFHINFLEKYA
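GPT2 10ng/uL, a-KG 250uM, L-Ala 2mM, HEPES pH7.5 + 0.0001% Tween; 30 min RT. Then Amplex mix (PO/HRP/ThPP), 30 min RT dark, fluorescence. AOA 50uM used as positive control.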
hNpr1 antagonist: Natriuretic polypeptide receptor (hNpr1) antagonism - Primary qHTS; 76,000 compounds, 1.6% hits; Atrial natriuretic peptide receptor 1 (Homo sapiens), P16066; AID 1347048, 2019; HEK293 hNpr1 GloSensor cGMP, ANP-stimulated luminescence; Potency, µM (top dose mostly 46.3 µM), most hits filed as inhibitors; calls by dose curve; further: nearly all actives have a fitted effect of over 60% in size
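HEK293 cells stably expressing human Npr1 and cGMP GloSensor pGS-40F, loaded 2 h with 2% GloSensor reagent, given compound 30 min at room temperature. Luminescence read before and 20 min after 0.1 nM hNppA.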
HEK293 tox: Cytotoxic Profiling in HEK 293 Cell Line of Diverse Libraries Using Quantitative High-Throughput Screening. HEK 293 viability, ATP luminescence (CellTiter-Glo), 48-72 h. 94,000 compounds, 6.6% hits. Potency, µM (doses to about 115 µM), actives largely listed as inhibitors; further: nearly all actives have a fitted effect of over 60% in size
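Cytotoxicity was scored by loss of ATP-coupled luminescence (CellTiter-Glo) in HEK 293 cells. Compound treatment ran 48 or 72 hr at 37 degree Celsius, 5% CO2, 95% humidity.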
Luciferase inh: Firefly luciferase inhibition profiling of diverse chemical library using quantitative high-throughput screening; purified P. pyralis luciferase, luminescence, biochemical; Potency, µM (series often up to 115 µM), most hits filed as inhibitors; 76,000 compounds, 2.5% hits; AID 1347043, 2019; further: nearly all actives have a fitted effect of over 65% in size
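Purified P. pyralis luciferase (10nM final) in 50mM Tris acetate pH 7.5, 10mM Mg acetate, 0.01% Tween-20, 0.05% BSA with 10uM D-luciferin and 10uM ATP. Compounds titrated qHTS. Luminescence imaged on CCD.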
Of the large screens only hits and unclear results are named; the others gave an inactive call. Compounds with a hit are over-represented: about 10% of the library has one in this group of screens. Unless noted, the call rests on the fitted dose curve; in most records, active means well fitted curve in the direction sought with a large enough effect; inconclusive means small, poorly fitted or top-dose-only effect, or another doubt; inactive means no such curve, though single readings can be large; an effect the other way counts as inactive or inconclusive.

COc1cc2c(cc1OC1CCCC1)NC(=O)C21CCN(c2ncccn2)CC1	3T3 cytotox inconclusive, HEK293 tox 100µM
O=C(Cc1c[nH]c2ncc(-c3cccnc3)cc12)N1CCN(Cc2ccccc2)CC1	3T3 cytotox inconclusive, HEK293 tox inconclusive, Luciferase inh inconclusive
CCC(CC)c1cc([C@H]2CN3CC[C@H]2C[C@@H]3CNC(=O)C2CCC2)nc(-c2ccncc2)n1	3T3 cytotox inconclusive
CCC(CC)c1cc([C@H]2CN3CC[C@H]2C[C@@H]3CNC(=O)C(C)(C)C)nc(-c2ccncc2)n1	3T3 cytotox inconclusive, HEK293 tox inconclusive
COc1nc2ccccc2cc1CN1CCC2(C1)CN(C)C(=O)O2 (stereo not given)	HEK293 tox inconclusive
CC(=O)N1C[C@@H]2C[C@H](C1)c1ccc(NC(=O)COc3ccccc3)c(=O)n1C2	none
Cc1ncc2c(n1)C[C@@H]1CC[C@H]2N1C(=O)Nc1ccc2c(c1)OCCO2	Luciferase inh 32µM
COc1ccc(NC(=O)N2[C@H]3CC[C@@H]2c2cnc(C)nc2C3)cc1OC	GPT2 inhibitor inconclusive
COc1ccccc1-c1cc([C@H]2CN3CC[C@H]2C[C@@H]3COC(=O)NC2CCCCC2)nc(C)n1	3T3 cytotox inconclusive, HEK293 tox 11µM
O=C1Nc2ccccc2C12CCN(Cc1ccc(F)cc1)CC2	HEK293 tox inconclusive (no result: hNpr1 antagonist, Luciferase inh)
Cc1nc(-c2cccs2)cc([C@H]2CN3CC[C@H]2C[C@@H]3CNC(=O)C(C)(C)C)n1	3T3 cytotox inconclusive, HEK293 tox inconclusive
Cc1nc(-c2ccco2)cc([C@H]2CN3CC[C@H]2C[C@@H]3CNC(=O)C2CC2)n1	none
CCOP(=O)(OCC)Oc1ccc2c(C)cc(=O)oc2c1	none (no result: 3T3 cytotox, hNpr1 antagonist, HEK293 tox, Luciferase inh)
COc1cc2c(cc1OCC1CC1)NC(=O)C21CCN(C(=O)CCc2cccnc2)CC1	3T3 cytotox inconclusive
CCC(CC)c1cc([C@H]2CN3CC[C@H]2C[C@@H]3CNC(=O)Nc2ccc(C(C)=O)cc2)nc(-c2ccncc2)n1	3T3 cytotox 18µM, HEK293 tox 25µM
CCCNC(=O)OC[C@H]1C[C@@H]2CCN1C[C@@H]2c1cc(C(CC)CC)nc(-c2ccncc2)n1	3T3 cytotox 40µM, hNpr1 antagonist inconclusive, HEK293 tox inconclusive
COc1cc2c(cc1OCC1CC1)NC(=O)C21CCN(C(=O)c2cccnc2)CC1	3T3 cytotox 25µM
CN(Cc1ccccc1)C[C@H]1CN2CC[C@H]1C[C@@H]2CNC(=O)c1ccccc1	3T3 cytotox inconclusive, HEK293 tox inconclusive
O=C(Cc1ccc(F)cc1Cl)N1C[C@H]2CC[C@@H]1CN(Cc1cccnc1)C2	hNpr1 antagonist inconclusive, HEK293 tox 35µM
O=C(Nc1ccc(=O)n2c1[C@@H]1C[C@@H](CN(S(=O)(=O)c3ccccc3)C1)C2)c1cccnc1	HEK293 tox inconclusive
CN1CCN(C(=O)Cc2c[nH]c3ncc(-c4ccnn4C)cc23)CC1	3T3 cytotox 100µM
COc1cc2c(cc1OCC1CC1)NC(=O)C21CCN(CCC(C)C)CC1	3T3 cytotox inconclusive
Cc1nc(-c2cccs2)cc([C@H]2CN3CC[C@H]2C[C@@H]3CNC(=O)c2ccc(N(C)C)cc2)n1	3T3 cytotox 22µM, HEK293 tox 35µM
COc1cc(O)c2c(c1)/C=C/C[C@@H](O)[C@@H](O)C(=O)CCC[C@H](C)OC2=O	none (no result: 3T3 cytotox, hNpr1 antagonist, HEK293 tox, Luciferase inh)
COc1ccc(NC(=O)OC[C@H]2C[C@@H]3CCN2C[C@@H]3c2cc(C3CCCC3)nc(-c3ccncc3)n2)cc1	3T3 cytotox inconclusive, hNpr1 antagonist inconclusive, HEK293 tox 14µM
COc1ccccc1-c1cc([C@H]2CN3CC[C@H]2C[C@@H]3COC(=O)NC(C)C)nc(C)n1	3T3 cytotox 45µM, HEK293 tox inconclusive

Screening data from PubChem.
